Several values for one entry are separate records, joined by “and”; a condition that tells them apart may be missing. Identical values can stand only once. Records with an inconclusive call do not appear. Activity calls are given as the source filed them.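 The calls were made as follows, unless noted: active = normalized viability below 100% at a tested concentration; inactive = the rest.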
Columns and labels:
[1] = Wnt pathway potentiators raising nuclear beta-catenin – imaging, WNT3A-conditioned medium, mouse C2C12, NPC library, primary screen (AID 1117326; in the data active = nuclear beta-catenin stimulation mostly above about 4.2%, no sharp cut-off; inactive = mostly below about 10%); conditions: stronger effect = higher value
[2] = stimulators of insulin release from INS-1E, primary screen, cell-based, 5 mM glucose, NPC library (AID 1117329;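 active = compound raises insulin release from rat beta cells at 5 mM glucose, no numeric limit stated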); conditions: rat INS-1E insulin secretion, at 10 µM, stronger effect = higher value
[3] = growth inhibition of GSK3B-pretreated HCT116 cells – cell-based, CellTiter-Glo, 0.2 to 20 µM (AID 1117336;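 active = compounds lowering colon cancer cell viability after pretreatment blocking the GSK3B kinase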); conditions: HCT116 viability after GSK3B inhibitor, at 20 µM, stronger effect = higher value
[4] = inhibition of endothelial tube formation, primary screen, imaging, VEGF stimulated, CD31 staining, tube area, NPC library (AID 1117340;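 active = compound that reduces growth-factor-driven endothelial tube area in a mixed cell culture, no cutoff stated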); conditions: VEGF-stimulated ADSC/ECFC co-culture, at 10 µM, stronger effect = higher value
[5] = GLP1 release stimulators, primary, NCI-H716, NPC library (AID 1117341;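 active = compound raises GLP1 secretion from the human gut endocrine cells, with no numeric limit stated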); conditions: NCI-H716 cells, at 10 µM, stronger effect = higher value
[6] = HCT116 colon cancer cell growth inhibition, primary screen, CellTiter-Glo luminescence, NPC library (AID 1117342;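 active = compounds that lower survival of HCT116 colon cancer cells in the luminescence readout, no numeric limit stated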); conditions: at 20 µM (top of the series)
[7] = reduced SW480 viability measured with CellTiter-Glo, NPC library, primary (AID 1117343;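 active = compounds that lower viability of the colon cancer cells in the luminescence readout, with no numeric limit stated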); conditions: CellTiter-Glo luminescence; at 20 µM (top of the series) unless noted
[8] = NPC library primary testing for decreased DLD-1 cell viability via CellTiter-Glo (AID 1117346;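 active = compounds that lower survival of DLD-1 colon cancer cells in the luminescence readout, no cutoff given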); conditions: DLD-1 viability, CellTiter-Glo luminescence; at 20 µM (top of the series)
[9] = viability loss in pontine glioma line – cell-based, SU-DIPG-XVII, MIPE5.0, CellTiter-Glo, qHTS, dose response (AID 1347060; cut-off not given, nearly all actives have AC50 up to about 26 µM;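 also: cells exposed to compound for 48 hours before viability readout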); conditions: CellTiter-Glo ATP luminescence
[10] = viability loss in pontine glioma line – cell-based, SU-DIPG-XIII, MIPE4.0, CellTiter-Glo, qHTS, dose response (AID 1347061; cut-off not given, nearly all actives have AC50 up to about 37 µM;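 also: cells exposed to compound for 48 hours before readout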); conditions: CellTiter-Glo ATP luminescence
[11] = growth inhibition of DIPG cells – cell-based, MIPE4.0 library, CellTiter-Glo luminescence, qHTS (AID 1347066; cut-off not given, nearly all actives have AC50 up to about 30 µM;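 also: cells exposed to compound for 48 hours before readout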); conditions: SU-DIPG-VI viability, CellTiter-Glo ATP luminescence
[12] = growth inhibition of DIPG cells – cell-based, MIPE5.0 library, qHTS (AID 1347068; cut-off not given, nearly all actives have IC50 up to about 30 µM;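 as to IC50: cells exposed to compound for 48 hours before viability readout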); conditions: SU-DIPG-XXV viability
[13] = viability loss with induced miR-34 in A549 – imaging, A549 dox-inducible miR-34, nuclei and caspase counts, primary screen (AID 1347080;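 active = compounds whose cell count with miR-34 switched on is under 0.7 times the count with it off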); conditions: A549 miR-34 inducible, Hoechst nuclei count, 48 h
[14] = MELAS cybrid and Rieske KO viability enhancers – cell-based, MELAS cybrids, Rieske KO mouse fibroblasts, CellTiter-Glo, primary screen (AID 1508586;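 active = mean z-score across replicates of 1.96 or higher in either the MELAS or the Rieske mutant cell line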;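 also: z relative to plate mean and SD of compound and empty wells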); conditions: low glucose
[15] = drug combination growth inhibition, ovarian cancer – cell-based, oncology-focused library, rucaparib conditional, profiling panel (AID 1508598); conditions: patient-derived ovarian cancer cells, CellTiter-Glo viability, 144 h, stronger effect = lower value
[16] = test system: Aerobactin synthetase IucA (Klebsiella pneumoniae); experiment: inhibition of K. pneumoniae IucA enzyme – biochemical, Tocris library, absorbance (AID 1345561; call rule not given here;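 also: 100% = enzyme without compound and 0% = no enzyme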); conditions: purified IucA enzyme assay, absorbance (OD) read-out; stronger effect = lower value;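 tested at 8 µM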
[17] = galactose survival enhancers in mitochondrial complex I cybrids – cell-based, galactose medium, ATP luminescence, primary screen (AID 1645843;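 active = z-score of at least 1.8 in each of two replicates, scored against plate mean and spread of sample wells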;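 also: positive z means more ATP and so rescue of galactose-driven cybrid death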); conditions: complex I mutant cybrid cells, 72 h, stronger effect = higher value
[18] = P. berghei load reduction in hepatocytes – cell-based, HepG2, luciferase luminescence, HepG2 viability, primary screen (AID 624349; in the data active = parasite load remaining mostly below about 12%, no sharp cut-off; inactive = mostly above about 10%;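 also: 100% = mean of DMSO negative control wells on the same plate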); conditions: P. berghei liver stage in HepG2, luciferase luminescence, concentration not given here; parasite load remaining: stronger effect = lower value; viability: measured here: HepG2 viability without parasites
[19] = stronger effect = lower value, cell number ratio, induced over uninduced
[20] = measured here: relative caspase fold change +Dox/-Dox
[21] = measured here: total cells with miR-34 induction, stronger effect = lower value
[22] = measured here: total cells without miR-34 induction
[23] = MELAS cybrid survival, CellTiter-Glo 48 h, stronger effect = higher value
[24] = Rieske KO mouse fibroblast survival, CellTiter-Glo 72 h

## CNC(=O)c1cc(Oc2ccc(NC(=O)Nc3ccc(Cl)c(C(F)(F)F)c3)cc2)ccn1
[1]; at 10 µM
  nuclear beta-catenin stimulation: -1.4% (inactive)
[1]; stimulation, at 2 µM
  nuclear beta-catenin stimulation: 9.1%
[2]
  insulin secretion stimulation: 0.4% (inactive)
[3]
  viability decrease: 120% (active)
[4]
  tube area decrease: 111% (active)
[5]
  GLP1 secretion stimulation: -3.6% (inactive)
[6]
  inhibition of viability: 124% (active)
[7]
  viability decrease (inhibition): 166% (active)
[8]
  viability decrease (inhibition): 102% (active)
[9]
  AC50: 14.8 µM (active)
[10]
  AC50: 18.7 µM (active)
[11]
  AC50: 20.9 µM (active)
[12]
  IC50: 10.5 µM (active)
[13]; [19]
  fold change: 0.979 (inactive) and 1.42 (inactive)
[13]; [20]
  fold change: 0.87 and 0.612
[13]; [21]
  cell count: 1320 and 3300
[13]; [22]
  cell count: 1350 and 2320
[14]; [23]
  z-score: -0.549 (inactive) and -0.383 (inactive)
[14]; [24]
  z-score: 0.813 and 0.844
[15]; at 0.000305 µM, OCI-C5x cells, with rucaparib 10 µM, 100% = cells with rucaparib alone
  viability: 115% (inactive)
[15]; at 0.000305 µM, OCI-C5x cells, without rucaparib
  viability: 112% (inactive)
[15]; at 0.000305 µM, OCI-P5x cells, with rucaparib 20 µM, 100% = cells with rucaparib alone
  viability: 124% (inactive)
[15]; at 0.000305 µM, OCI-P5x cells, without rucaparib
  viability: 97.6% (active)
[15]; at 0.00122 µM, OCI-C5x cells, with rucaparib 10 µM, 100% = cells with rucaparib alone
  viability: 119% (inactive)
[15]; at 0.00122 µM, OCI-C5x cells, without rucaparib
  viability: 111% (inactive)
[15]; at 0.00122 µM, OCI-P5x cells, with rucaparib 20 µM, 100% = cells with rucaparib alone
  viability: 129% (inactive)
[15]; at 0.00122 µM, OCI-P5x cells, without rucaparib
  viability: 99.4% (active)
[15]; at 0.00488 µM, OCI-C5x cells, with rucaparib 10 µM, 100% = cells with rucaparib alone
  viability: 119% (inactive)
[15]; at 0.00488 µM, OCI-C5x cells, without rucaparib
  viability: 114% (inactive)
[15]; at 0.00488 µM, OCI-P5x cells, with rucaparib 20 µM, 100% = cells with rucaparib alone
  viability: 136% (inactive)
[15]; at 0.00488 µM, OCI-P5x cells, without rucaparib
  viability: 99.4% (active)
[15]; at 0.0195 µM, OCI-C5x cells, with rucaparib 10 µM, 100% = cells with rucaparib alone
  viability: 111% (inactive)
[15]; at 0.0195 µM, OCI-C5x cells, without rucaparib
  viability: 112% (inactive)
[15]; at 0.0195 µM, OCI-P5x cells, with rucaparib 20 µM, 100% = cells with rucaparib alone
  viability: 133% (inactive)
[15]; at 0.0195 µM, OCI-P5x cells, without rucaparib
  viability: 101% (inactive)
[15]; at 0.0781 µM, OCI-C5x cells, with rucaparib 10 µM, 100% = cells with rucaparib alone
  viability: 108% (inactive)
[15]; at 0.0781 µM, OCI-C5x cells, without rucaparib
  viability: 106% (inactive)
[15]; at 0.0781 µM, OCI-P5x cells, with rucaparib 20 µM, 100% = cells with rucaparib alone
  viability: 144% (inactive)
[15]; at 0.0781 µM, OCI-P5x cells, without rucaparib
  viability: 99.6% (active)
[15]; at 0.313 µM, OCI-C5x cells, with rucaparib 10 µM, 100% = cells with rucaparib alone
  viability: 111% (inactive)
[15]; at 0.313 µM, OCI-C5x cells, without rucaparib
  viability: 116% (inactive)
[15]; at 0.313 µM, OCI-P5x cells, with rucaparib 20 µM, 100% = cells with rucaparib alone
  viability: 144% (inactive)
[15]; at 0.313 µM, OCI-P5x cells, without rucaparib
  viability: 105% (inactive)
[15]; at 1.25 µM, OCI-C5x cells, with rucaparib 10 µM, 100% = cells with rucaparib alone
  viability: 116% (inactive)
[15]; at 1.25 µM, OCI-C5x cells, without rucaparib
  viability: 120% (inactive)
[15]; at 1.25 µM, OCI-P5x cells, with rucaparib 20 µM, 100% = cells with rucaparib alone
  viability: 155% (inactive)
[15]; at 1.25 µM, OCI-P5x cells, without rucaparib
  viability: 114% (inactive)
[15]; at 5 µM, OCI-C5x cells, with rucaparib 10 µM, 100% = cells with rucaparib alone
  viability: 123% (inactive)
[15]; at 5 µM, OCI-C5x cells, without rucaparib
  viability: 126% (inactive)
[15]; at 5 µM, OCI-P5x cells, with rucaparib 20 µM, 100% = cells with rucaparib alone
  viability: 31.8% (active)
[15]; at 5 µM, OCI-P5x cells, without rucaparib
  viability: 116% (inactive)

## CC[N+](CC)(CCNC(=O)C(=O)NCC[N+](CC)(CC)Cc1ccccc1Cl)Cc1ccccc1Cl
[1]; at 10 µM
  nuclear beta-catenin stimulation: 0.3% (inactive)
[1]; stimulation, at 2 µM
  nuclear beta-catenin stimulation: 3.3%
[2]
  insulin secretion stimulation: 0.9% (inactive)
[3]
  viability decrease: -14.5% (inactive)
[4]
  tube area decrease: -8.9% (inactive)
[5]
  GLP1 secretion stimulation: 2.4% (inactive)
[6]
  inhibition of viability: 2.83% (inactive)
[7]
  viability decrease (inhibition): 6.4% (inactive)
[8]
  viability decrease (inhibition): -9.9% (inactive)
[16]
  remaining activity: 122% (inactive)
[13]; [19]
  fold change: 0.939 (inactive)
[13]; [20]
  fold change: 1.05
[13]; [21]
  cell count: 8990
[13]; [22]
  cell count: 9570
[17]
  z-score: 0.25 (inactive)

## NS(=O)(=O)c1cc(Cl)c(Cl)c(S(N)(=O)=O)c1
[18]
  parasite load remaining: 89.1% (inactive)
  viability: 104%
[1]; at 10 µM
  nuclear beta-catenin stimulation: -1.4% (inactive)
[1]; stimulation, at 2 µM
  nuclear beta-catenin stimulation: 0.4%
[2]
  insulin secretion stimulation: 3.3% (inactive)
[3]
  viability decrease: 1% (inactive)
[4]
  tube area decrease: -7.2% (inactive)
[5]
  GLP1 secretion stimulation: 0.3% (inactive)
[6]
  inhibition of viability: 6.4% (inactive)
[7]
  viability decrease (inhibition): 6.1% (inactive)
[8]
  viability decrease (inhibition): -8.2% (inactive)
[9]
  AC50: 26.3 µM (active)
[10]
  outcome: inactive
[11]
  outcome: inactive
[12]
  outcome: inactive
[13]; [19]
  fold change: 0.878 (inactive) and 0.937 (inactive)
[13]; [20]
  fold change: 1.4 and 0.793
[13]; [21]
  cell count: 8460 and 8780
[13]; [22]
  cell count: 9640 and 9360
[14]; [23]
  z-score: -0.199 (inactive) and -0.0719 (inactive)
[14]; [24]
  z-score: 0.943 and -0.845

Source: PubChem BioAssay
